Compound activity as filed in PubChem BioAssay.
BJeLR lethal: MLPCN primary cell-based screen for lethality selective to Ras in HRASV12 cells; BJeLR (HRASV12) viability, CellTiter-Glo ATP luminescence, 48 h; inhibition, % (no concentration beside the values); 300,000 tested, 0.17% active; AID 1554, 2009; in the data active = inhibition above about 50%
PrPC surface inh: inhibitors of human cell surface prion protein PrPC, primary screen, cell-based, TR-FRET | Major prion protein (Homo sapiens), P04156 | TR-FRET read-out | inhibition, % at 13.8 µM | 370,000 tested, 0.43% active | AID 720596, 2013; in the data active = inhibition above about 24%; also: 0% = median of the test wells and 100% = reference compound wells
FBA Mtb inh: Mtb FBA enzyme inhibitors, primary screen, biochemical, fluorescence, strain H37Rv; AID 588726, 2011; inhibition, % at 1 µM; Fructose-bisphosphate aldolase (Mycobacterium tuberculosis (strain ATCC 25618 / H37Rv)), …; purified M. tuberculosis FBA, fluorescence read-out; 360,000 tested, 2.3% active; in the data active = inhibition above about 27%;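 also: 0% = vehicle and 100% = reference inhibitor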
GDH-TPI inh: GDH-TPI coupling enzyme inhibitors, primary screen, artefact control for M. tuberculosis FBA inhibitor project, biochemical, absorbance, full deck | GDH-TPI coupled enzyme counterscreen, NADH absorbance | inhibition, % at 4.8 µM | 360,000 tested, 1.2% active | AID 588335, 2011; in the data active = inhibition above about 30%;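 also: 0% = DMSO wells and 100% = wells lacking the enzyme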
RecA intein inh: Mtb RecA intein splicing inhibitors, primary screen, biochemical, fluorescence, HTS | cell-free RecA intein splicing | inhibition, % (test concentration not listed) | 290,000 tested, 0.75% active | Protein RecA (Mycobacterium tuberculosis (strain ATCC 25618 / H37Rv)), P9WHJ3; in the data active = inhibition above about 30%;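 also: 0% = vehicle wells and 100% = reference inhibitor control wells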
Target sequence (P9WHJ3 whole entry, looked up): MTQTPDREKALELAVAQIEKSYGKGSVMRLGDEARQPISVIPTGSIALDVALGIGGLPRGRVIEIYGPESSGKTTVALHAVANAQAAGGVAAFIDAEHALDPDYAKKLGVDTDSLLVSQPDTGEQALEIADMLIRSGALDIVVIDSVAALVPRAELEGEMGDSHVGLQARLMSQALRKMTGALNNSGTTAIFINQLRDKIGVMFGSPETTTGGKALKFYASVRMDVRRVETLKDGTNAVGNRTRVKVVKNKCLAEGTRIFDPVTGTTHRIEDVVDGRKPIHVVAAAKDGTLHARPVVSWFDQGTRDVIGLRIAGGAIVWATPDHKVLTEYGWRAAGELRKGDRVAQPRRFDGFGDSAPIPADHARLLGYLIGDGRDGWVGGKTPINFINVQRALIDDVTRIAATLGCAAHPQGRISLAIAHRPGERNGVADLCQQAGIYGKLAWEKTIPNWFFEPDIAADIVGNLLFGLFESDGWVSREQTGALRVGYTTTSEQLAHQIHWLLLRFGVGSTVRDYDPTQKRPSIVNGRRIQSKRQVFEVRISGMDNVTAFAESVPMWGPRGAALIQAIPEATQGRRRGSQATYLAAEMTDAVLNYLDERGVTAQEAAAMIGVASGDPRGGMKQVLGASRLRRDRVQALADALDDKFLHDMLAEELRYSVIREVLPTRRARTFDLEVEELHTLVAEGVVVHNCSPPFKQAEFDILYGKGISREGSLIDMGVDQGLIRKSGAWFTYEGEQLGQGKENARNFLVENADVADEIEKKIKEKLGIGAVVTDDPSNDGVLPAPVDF
GFP chromo cs: counter-screen: blocks GFP chromophore formation, dose response, counter-screen, biochemical, fluorescence, homogeneous; shares compounds with RecA intein inh; cell-free GFP chromophore formation; EC50, µM; 2,100 tested, 83% active; AID 434968, 2010; call rule not given here
Numbers without * were called inactive; . = no result shown. Shown are actives, neighbours in structure and some others; about 4.2% of the full set was active somewhere.

SMILES	BJeLR lethal	PrPC surface inh	FBA Mtb inh	GDH-TPI inh	RecA intein inh	GFP chromo cs
CC1(C)OC(=O)C2=C(CC(CCc3ccccc3)OC2CCc2ccccc2)O1 (stereo not given)	.	1.9	.	.	.	.
COc1ccc(S[C@]2(C(=O)N3CCN(c4ncccn4)CC3)CC(=O)N(c3ccccc3)[C@@H]2c2ccc(OC)cc2)cc1	.	-0.1	.	.	.	.
O=C(Nc1ccc(Cl)cc1)Nc1ccc(Cl)c(Cl)c1	.	7.5	.	.	.	.
Cc1cc(C)c(C#N)c(N)n1	6.1	-2.8	13.7	-1.3	-8.2	.
COc1cccc(-c2sc3ccc(OC)cc3c2C#CC(C)(C)O)c1	.	-3.2	11.9	16.6	.	.
Cc1ccc(CN2CCSc3ccc(C(=O)N4CCC5(CC4)OCCO5)cc32)cc1	2.1	9.3	19.9	8.6	9.5	.
CCCC(=O)N(C1CC(C)C(C#N)(C#N)C1(C#N)C#N)N(C)C (stereo not given)	-47.3	-5.6	-1.6	-3.4	93.3*	4.89*
O=C(Cn1nnc(-c2ccccc2F)n1)Nc1ccc(Cl)cc1	.	1.5	.	.	.	.
CCCC(=O)NCc1ccc2c(c1)cc(C)n2C	-1.9	-5.9	1.9	-2.2	7.6	.
O=Cc1ccc(Sc2nnc(-c3ccccc3)o2)c([N+](=O)[O-])c1	-7.0	.	-1.0	16.0	55.4*	26.2*
COC(=O)c1ccc(-c2ccc3c(c2)[C@]2(CCC[C@@H](O)[C@@H]2NC(=O)CCc2ccccc2)C(=O)N3Cc2ccccc2)cc1	.	-6.0	.	.	.	.
O=C(NCCCN1CCOCC1)c1c(O)c2cc(Br)cc(Br)c2[nH]c1=O	.	.	2.9	0.0	.	.
O=C1C(Cl)=C(N2CCOCC2)C(=O)N1c1ccccc1F	-11.2	-8.5	0.2	9.4	.	7.2*
O=C(CNS(=O)(=O)c1cccs1)N1CCN(c2ncccn2)CC1	.	2.0	.	.	.	.
O=C(NCc1ccccc1)c1nc(S(=O)(=O)Cc2ccccc2)ncc1Cl	26.2	5.0	3.2	9.6	77.4*	16.7*
O=c1[nH]c2ccc(Cl)cc2c(-c2ccccc2)c1SC(=S)N1CCCCC1	-13.7	-8.8	-3.0	-0.6	39.7*	>38
Cc1nn(-c2ccccc2)c2c1C1(C(=O)N3c4c(cccc41)C(C)CC3(C)C)C(C#N)=C(N)O2 (stereo not given)	-15.2	-4.0	-4.8	14.9	49.2*	9.67*
O=C1c2[nH]nc(-c3ccccc3O)c2C(c2ccc(F)cc2)N1Cc1ccco1 (stereo not given)	-4.2	-0.3	0.1	6.4	20.4	.
CCOC(=O)Cn1cc(CN2C(C(=O)OC)CN(Cc3ccc(F)cc3)CCS2(=O)=O)nn1 (stereo not given)	.	10.2	.	.	.	.
CC1(C)CC(=O)N(CC(=O)N2CCN(Cc3ccccc3)CC2)c2ccccc2S1(=O)=O	.	-7.4	.	.	.	.
O=C(Cc1ccccc1F)Nc1nc2ccccc2[nH]1	10.6	9.4	1.4	0.6	37.8*	>38
CCO/C=C1\C(=O)N(CC)c2ccccc21	0.3	-7.2	-1.2	0.0	1.3	.
CC(=O)N(C1CC(C)C(C#N)(C#N)C1(C#N)C#N)N(C)C (stereo not given)	-11.5	6.1	5.0	1.3	80.8*	18.9*
Cc1c(N=C2C=CC(=O)c3ccccc32)c(=O)n(-c2ccccc2)n1C	1.5	-35.1	-2.6	3.9	72.3*	1.81*
COc1cc(-c2[nH]nc3c2C(c2ccco2)C(C#N)=C(N)O3)cc(OC)c1OC (stereo not given)	-9.3	-5.3	-2.1	8.1	79.2*	9.14*
SMILES	BJeLR lethal	PrPC surface inh	FBA Mtb inh	GDH-TPI inh	RecA intein inh	GFP chromo cs
Cc1ccc(NC2=C/C(=N/S(=O)(=O)c3cccs3)c3ccccc3C2=O)cc1	-7.7	1.7	0.3	0.0	31.0*	0.139*
COc1ccc(-n2c(SCC(=O)Nc3ccc(Oc4ccccc4)cc3)nnc2-c2cccnc2)cc1	.	-10.0	.	.	.	.
Cc1ccc(N2C(=O)C(Cl)=C(N3CCOCC3)C2=O)c(C)c1	-7.3	3.5	-6.6	13.1	60.0*	10.7*
COC(=O)c1ccccc1NC(=O)C(C)n1nc(C)c2c(C)n(-c3ccccc3)nc2c1=O (stereo not given)	-11.7	1.5	6.6	1.5	97.3*	>38
C=CCNc1nc(N)c([N+](=O)[O-])c(NCc2ccccc2)n1	-3.5	.	-1.3	20.0	-1.1	.
C#CC1(O)C2C=C(OC)C(=O)C1C(c1ccccc1)C2C (stereo not given)	.	-8.9	.	.	.	.
CCOC(=O)[C@]12CCCCC/C=C\1N(CCc1ccc(Cl)cc1)C(=O)[C@H]2CC(=O)N1CCOCC1	.	6.3	.	.	.	.
O=C(O)CN1C(=O)/C(=C\c2cccc(OC(=O)c3ccco3)c2)SC1=S	-12.5	-12.7	-4.6	15.7	30.6*	>38
NC(=O)c1ncn([C@@H]2O[C@H](C(=O)Nc3ccc(C(=O)N4CCCCC4)cc3)[C@@H](O)[C@H]2O)n1	.	-7.8	.	.	.	.
N#C[C@@H]1N[C@H](CO)[C@@H]1c1ccccc1	.	-5.7	.	.	.	.
O=c1cc(-c2cccc3ccccc23)[nH][nH]1	-9.8	-4.2	1.1	-0.9	92.5*	3.46*
CCOC(=O)c1cc2c(=O)n3cccc(C)c3nc2n(Cc2ccco2)c1=NC(=O)c1ccc(C)cc1	.	.	1.1	2.6	.	.
CC(C)(C)C(=O)Nc1ccc(N=Nc2ccccc2)cc1	-0.1	-3.8	-3.1	13.4	35.2*	8.74*
NC(=O)c1ccccc1NC(=O)COc1ccc(Cl)cc1	-0.2	-1.8	1.2	-2.6	0.8	.
COc1cccc(CN2CCN(Cc3cc(OC)c(OC)c(OC)c3)CC2)c1OC	-3.0	4.6	2.4	4.2	1.4	.
CC(=O)Nc1cccc(NC(=O)Cc2cccs2)c1	8.5	-0.3	0.5	12.8	0.0	.
CCCCCCCCN1C(=O)[C@@H](CC(=O)N2CCCC2)C[C@@]2(C(=O)OC)C1=C[C@H](COCc1ccccc1)O[C@@H]2C	.	1.0	.	.	.	.
O=C(C(Cl)Cl)N1c2ccccc2OCC1c1ccccc1 (stereo not given)	4.4	20.1	-0.3	1.8	71.9*	34.9*
CCOC(=O)CSc1nnc(NCC(=O)OC)c(=O)[nH]1	1.8	0.4	1.2	-0.6	37.2*	>38
COC(=O)[C@]1(C#N)CC(=O)N(CC(C)C)[C@@H]1c1ccccc1	.	-7.3	.	.	.	.
COc1cc2c(cc1OC)C(c1cc(Br)ccc1F)N(C(=O)CCl)CC2 (stereo not given)	57.9*	7.5	-0.7	-2.5	85.8*	4.47*
